Assay results reported in PubChem BioAssay (NCATS).
Records with an inconclusive call do not appear. Calls of active or inactive are those of the source. Calls follow the shape of the dose curve; as a rule, active = well fitted activation curve with a large enough effect; inconclusive = small, poorly fitted or top-dose-only effect; inactive = flat fitted curve, though single readings scatter.

Test: Primary redox qHTS assay for identification of artifact compounds. (AID 1845223)
Conditions: Amplex Red/HRP redox cycling with DTT, fluorescence; series mostly up to 53.8 µM
Summary of the method: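 Amplex Red (25 uM) and HRP (250 mU/mL) in HBSS, with compounds for 15 min, then 250 uM DTT for 30 min, room temperature, dark. Fluorescence 525/598 nm read; normalized to DMSO and 10 uM DA3003; Hill fit.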

Row | Structure (SMILES) | outcome
1 | C=CC(=O)Nc1cccc(Sc2nc(Nc3ccc(N4CCN(C)CC4)cc3)ncc2Cl)c1 | inactive
2 | CCc1cccc(CC)c1NC(=O)N1Cc2[nH]nc(NC(=O)c3ccc(N4CCN(C)CC4)cc3)c2C1 | inactive
3 | N#Cc1ccc(Oc2ccc3c(c2)COB3O)cc1 | inactive
4 | CCNC(=O)c1noc(-c2cc(C(C)C)c(O)cc2O)c1-c1ccc(CN2CCOCC2)cc1 | inactive
5 | Cc1cc(C(C)Nc2ccccc2)c2nc(N3CCOCC3)cc(=O)n2c1 (stereo not given) | inactive
6 | C[C@@H](NC(=O)c1ncnc(N)c1Cl)c1ncc(C(=O)Nc2cc(C(F)(F)F)c(Cl)cn2)s1 | inactive
7 | NC1(C(=O)N[C@@H](CCO)c2ccc(Cl)cc2)CCN(c2ncnc3[nH]ccc23)CC1 | inactive
8 | c1ccc(-c2oc3ncnc(NC[C@@H]4CCCO4)c3c2-c2ccccc2)cc1 | inactive
9 | Nc1[nH]nc2nnc(-c3c(-c4ccccc4)nn4ccccc34)cc12 | inactive
10 | O=C(Nc1cccc(C(F)(F)F)c1)Nc1cc(S(=O)(=O)NC2CC2)ccc1-c1ccsc1 | inactive
11 | CC1(C)CC(=O)c2c(C(F)(F)F)nn(-c3ccc(C(N)=O)c(NC4CCC(O)CC4)c3)c2C1 (stereo not given) | inactive
12 | Cc1nc2c([nH]1)CCN(C(=O)c1ccc(NC(=O)c3ccccc3-c3ccccc3)cc1)c1ccccc1-2 | inactive
13 | Cc1cccc2c1CC[C@H](CN1CCC(c3c(Cl)cccc3Cl)CC1)C[C@@H]2O | inactive
14 | O=S(=O)(O)c1ccc2cc(N=Nc3cc(S(=O)(=O)O)c4cccnc4c3O)ccc2c1 | inactive
15 | CC1CCN(c2cc(N3CCN(C)CC3)ccc2NC(=O)c2cc(C#N)c[nH]2)CC1 | inactive
